Results published in PubChem BioAssay (EPA / NIEHS).
Active and inactive are the calls of the source. The calls were made as follows: active = hit-call score of the fitted dose curve at least 0.9, where 1 is the maximum; inactive = score below 0.9.

Key:
[1] = read-out: Urokinase-type plasminogen activator receptor (uPAR), PLAUR (gene 5329); assay: BSK_CASM3C_uPAR: BioMAP Diversity Plus: CASM3C Assay for Urokinase-type plasminogen activator receptor (uPAR) Biomarker Activity (AID 2283054); settings: primary human coronary artery smooth muscle cells; actives raise or lower the signal;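 also: cell-surface uPAR protein level quantified by ELISA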
[2] = read-out: Vascular cell adhesion molecule 1 (VCAM1), VCAM1 (gene 7412); assay: BSK_CASM3C_VCAM1: BioMAP Diversity Plus: CASM3C Assay for Vascular cell adhesion molecule 1 (VCAM1) Biomarker Activity (AID 2283055); settings: primary human coronary artery smooth muscle cells; actives raise or lower the signal;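 also: VCAM-1 protein level quantified by ELISA on the cells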
[3] = read-out: Collagen III, COL3A1 (gene 1281); assay: BSK_hDFCGF_CollagenIII: BioMAP Diversity Plus: hDFCGF Assay for Collagen III Biomarker Activity (AID 2283056); settings: primary human foreskin fibroblasts; actives raise or lower the signal
In short: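 Response relative to DMSO, fitted in both directions, reflects ELISA-measured collagen III in human primary skin fibroblasts 24 h after compound addition.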

[4] = read-out: Epidermal growth factor receptor (EGFR), EGFR (gene 1956); assay: BSK_hDFCGF_EGFR: BioMAP Diversity Plus: hDFCGF Assay for Epidermal growth factor receptor (EGFR) Biomarker Activity (AID 2283057); settings: primary human foreskin fibroblasts; actives raise or lower the signal
In short: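 EGFR levels by ELISA in human dermal fibroblast cultures, 24 h post-treatment, fitted bidirectionally versus DMSO. Parallel wells stained with sulforhodamine B to detect overt cytotoxicity.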

[5] = read-out: Interleukin-8 (IL8), CXCL8 (gene 3576); assay: BSK_hDFCGF_IL8: BioMAP Diversity Plus: hDFCGF Assay for Interleukin-8 (IL8) Biomarker Activity (AID 2283058); settings: primary human foreskin fibroblasts; actives raise or lower the signal
In short: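 Fibroblast monolayers (human foreskin, hDFCGF) received test chemical for 24 h before ELISA detection of IL-8; either increases or decreases relative to DMSO count as activity.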

[6] = BSK_hDFCGF_Proliferation: Cell Proliferation Assessment in the BioMAP Diversity Plus: hDFCGF Assay (AID 2283059); settings: primary human foreskin fibroblasts;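 also: curves fitted for both rise and fall of signal versus DMSO baseline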
In short: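 Primary human foreskin fibroblasts, sub-confluent; […]; 10% TCA fix, 0.1% SRB stain, A560 total protein. Gain/loss fitted bidirectionally vs DMSO control.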

[7] = read-out: Macrophage colony-stimulating factor (MCSF), CSF1 (gene 1435); assay: BSK_hDFCGF_MCSF: BioMAP Diversity Plus: hDFCGF Assay for Macrophage colony-stimulating factor (MCSF) Biomarker Activity (AID 2283060); settings: primary human foreskin fibroblasts; actives raise or lower the signal
In short: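 fibroblasts (human foreskin, primary), 24 h post-dose; M-CSF by ELISA; bidirectional fit, DMSO = baseline.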

[8] = read-out: TIMP metallopeptidase inhibitor 1 (TIMP1), TIMP1 (gene 7076); assay: BSK_hDFCGF_TIMP1: BioMAP Diversity Plus: hDFCGF Assay for TIMP metallopeptidase inhibitor 1 (TIMP1) Biomarker Activity (AID 2283062); settings: primary human foreskin fibroblasts; actives raise or lower the signal
In short: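 Bidirectional curve fitting against DMSO baseline yielded this endpoint, based on ELISA detection of TIMP-1 in primary human foreskin fibroblasts exposed to compound for 24 h.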

[9] = read-out: Monokine induced gamma interferon (MIG), CXCL9 (gene 4283); assay: BSK_hDFCGF_MIG: BioMAP Diversity Plus: hDFCGF Assay for Monokine induced gamma interferon (MIG) Biomarker Activity (AID 2283063); settings: primary human foreskin fibroblasts; actives raise or lower the signal
In short: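 Endpoint derived by bidirectional fitting relative to DMSO; MIG quantified via ELISA in primary human foreskin fibroblasts harvested 24 h after dosing.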

[10] = read-out: Matrix Metallopeptidase 1 (MMP1), MMP1 (gene 4312); assay: BSK_hDFCGF_MMP1: BioMAP Diversity Plus: hDFCGF Assay for Matrix Metallopeptidase 1 (MMP1) Biomarker Activity (AID 2283064); settings: primary human foreskin fibroblasts; actives raise or lower the signal
In short: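 Human foreskin fibroblasts exposed to chemical for 24 h; MMP1 detected by ELISA, with DMSO as baseline for bidirectional fitting.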

Q: With `c1ccc(-c2ccccn2)nc1` as the compound, how does the outcome [1] read?
A: Its outcome is “inactive”.

Q: And the outcome [2]?
A: Its outcome is “inactive”.

Q: What about the outcome [3] of the same compound?
A: The outcome was “inactive”.

Q: What about the outcome [4] of the same compound?
A: Its outcome is “inactive”.

Q: And the outcome [5]?
A: Its outcome is “inactive”.

Q: And the outcome [6]?
A: The outcome was “inactive”.

Q: What about the outcome [7] of the same compound?
A: Its outcome is “inactive”.

Q: What about the outcome [8] of the same compound?
A: The outcome was “inactive”.

Q: And the outcome [9]?
A: The outcome was “inactive”.

Q: And the outcome [10]?
A: Its outcome is “inactive”.

Q: Which AC50 [1] does the source give for `O=C(Cl)c1cc(C(=O)Cl)cc(C(=O)Cl)c1` here?
A: Its AC50 is 26 µM (active).

Q: What about the AC50 [2] of the same compound?
A: The AC50 was 17.8 µM (active).

Q: What about the AC50 [3] of the same compound?
A: The AC50 was 21.4 µM (active).

Q: What about the outcome [4] of the same compound?
A: The outcome was “inactive”.

Q: And the outcome [5]?
A: Its outcome is “inactive”.

Q: What about the AC50 [6] of the same compound?
A: The AC50 was 3.77 µM (active).

Q: What about the AC50 [7] of the same compound?
A: The AC50 was 13.6 µM (active).

Q: And the AC50 [8]?
A: The AC50 was 13.7 µM (active).

Q: What about the AC50 [9] of the same compound?
A: The AC50 was 16.1 µM (active).

Q: What about the AC50 [10] of the same compound?
A: Its AC50 is 31.9 µM (active).

Q: With `COCc1c(C(C)C)nc(C(C)C)c(/C=C/[C@@H](O)C[C@@H](O)CC(=O)O)c1-c1ccc(F)cc1` as the compound, how does the outcome [1] read?
A: Its outcome is “inactive”.

Q: And the outcome [2]?
A: The outcome was “inactive”.

Q: And the outcome [3]?
A: The outcome was “inactive”.

Q: And the outcome [4]?
A: The outcome was “inactive”.

Q: What about the AC50 [6] of the same compound?
A: The AC50 was 0.0803 µM (active).

Q: What about the outcome [7] of the same compound?
A: The outcome was “inactive”.

Q: And the outcome [8]?
A: Its outcome is “inactive”.

Q: What about the outcome [9] of the same compound?
A: Its outcome is “inactive”.

Q: And the outcome [10]?
A: Its outcome is “inactive”.

Q: For `CCCCCCCCCCCCCCCC[N+](C)(C)CC`, which AC50 [1] is on record?
A: Its AC50 is 3.16 µM (active).

Q: And the AC50 [2]?
A: The AC50 was 4.21 µM (active).

Q: What about the AC50 [3] of the same compound?
A: Its AC50 is 0.447 µM (active).

Q: What about the outcome [4] of the same compound?
A: The outcome was “inactive”.

Q: What about the AC50 [5] of the same compound?
A: Its AC50 is 12.4 µM (active).

Q: And the AC50 [6]?
A: The AC50 was 0.484 µM (active).

Q: And the AC50 [7]?
A: The AC50 was 1.49 µM (active).

Q: And the AC50 [8]?
A: Its AC50 is 1.89 µM (active).

Q: What about the AC50 [9] of the same compound?
A: Its AC50 is 3.45 µM (active).

Q: What about the AC50 [10] of the same compound?
A: The AC50 was 4.94 µM (active).

Q: Which results are given for `CCCCC(CC)COCC1CO1` (centres undefined)?
A: outcome [1]: inactive; outcome [2]: inactive; outcome [3]: inactive; outcome [4]: inactive; outcome [5]: inactive; outcome [6]: inactive; outcome [7]: inactive; outcome [8]: inactive; outcome [9]: inactive; outcome [10]: inactive

Q: With `C=CCOc1c(Br)cc(Br)cc1Br` as the compound, how does the AC50 [1] read?
A: Its AC50 is 33.5 µM (active).

Q: What about the AC50 [2] of the same compound?
A: The AC50 was 32.3 µM (active).

Q: And the AC50 [3]?
A: Its AC50 is 20 µM (active).

Q: And the outcome [4]?
A: The outcome was “inactive”.

Q: And the outcome [5]?
A: Its outcome is “inactive”.

Q: And the AC50 [6]?
A: The AC50 was 10.3 µM (active).

Q: What about the AC50 [7] of the same compound?
A: The AC50 was 12.5 µM (active).

Q: And the AC50 [8]?
A: The AC50 was 8.19 µM (active).

Q: What about the AC50 [9] of the same compound?
A: The AC50 was 20 µM (active).

Q: What about the AC50 [10] of the same compound?
A: Its AC50 is 30.3 µM (active).

Q: Which outcome [1] does the source give for `CCCCCCCCc1ccc(Nc2ccc(CCCCCCCC)cc2)cc1` here?
A: Its outcome is “inactive”.

Q: What about the outcome [2] of the same compound?
A: The outcome was “inactive”.

Q: What about the outcome [3] of the same compound?
A: The outcome was “inactive”.

Q: What about the outcome [4] of the same compound?
A: Its outcome is “inactive”.

Q: What about the outcome [5] of the same compound?
A: The outcome was “inactive”.

Q: And the outcome [6]?
A: The outcome was “inactive”.

Q: What about the outcome [7] of the same compound?
A: Its outcome is “inactive”.

Q: What about the outcome [8] of the same compound?
A: The outcome was “inactive”.

Q: And the outcome [9]?
A: Its outcome is “inactive”.

Q: And the outcome [10]?
A: The outcome was “inactive”.

Q: What does the source list for `C=CCOCC(O)CCl` (centres undefined)?
A: outcome [1]: inactive; outcome [2]: inactive; outcome [3]: inactive; outcome [4]: inactive; outcome [5]: inactive; outcome [6]: inactive; outcome [7]: inactive; outcome [8]: inactive; outcome [9]: inactive; outcome [10]: inactive

Q: With `CC(C)C(=O)C(C)C` as the compound, how does the outcome [1] read?
A: Its outcome is “inactive”.

Q: What about the outcome [2] of the same compound?
A: Its outcome is “inactive”.

Q: And the outcome [3]?
A: The outcome was “inactive”.

Q: And the outcome [4]?
A: The outcome was “inactive”.

Q: And the outcome [5]?
A: The outcome was “inactive”.

Q: What about the outcome [6] of the same compound?
A: The outcome was “inactive”.

Q: And the outcome [7]?
A: Its outcome is “inactive”.

Q: And the outcome [8]?
A: The outcome was “inactive”.

Q: And the outcome [9]?
A: The outcome was “inactive”.

Q: And the outcome [10]?
A: Its outcome is “inactive”.
